Publication PMC7862700, “An all-to-all approach to the identification of sequence-specific readers for epigenetic DNA modifications on cytosine”

Assays:
Assay in all cases: DAPPL (digital affinity profiling via proximity ligation, sequencing); 10 mM Tris-HCl pH 7.5, 50 mM NaCl, 1 mM DTT, 4% glycerol, room temperature, 30 min; GST-TFs on glutathione beads, 16-mer random dsDNA library, 0.1% formaldehyde crosslink after washing; high values mean tight binding
Settings in all cases: protein: recombinant; tags: N-terminal GST; dsDNA, one strand shown
FLI1 = biological target: T1, FLI1 (Homo sapiens, UniProt Q01543 1-452)
T1 sequence: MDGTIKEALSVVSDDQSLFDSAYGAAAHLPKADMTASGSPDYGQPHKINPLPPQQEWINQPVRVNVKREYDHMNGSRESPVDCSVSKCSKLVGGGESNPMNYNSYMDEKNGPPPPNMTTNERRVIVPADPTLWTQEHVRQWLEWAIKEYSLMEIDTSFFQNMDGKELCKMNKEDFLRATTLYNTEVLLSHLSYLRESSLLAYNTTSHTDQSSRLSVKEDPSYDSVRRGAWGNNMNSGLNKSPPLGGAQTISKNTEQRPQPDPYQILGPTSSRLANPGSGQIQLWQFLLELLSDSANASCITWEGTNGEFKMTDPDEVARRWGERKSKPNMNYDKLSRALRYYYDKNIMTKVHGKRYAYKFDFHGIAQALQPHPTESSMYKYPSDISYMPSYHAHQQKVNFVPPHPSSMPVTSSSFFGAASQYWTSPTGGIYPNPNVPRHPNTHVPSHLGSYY
Outline: (§1)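 Human transcription factors were made in yeast as GST fusions, captured on glutathione beads and barcoded with DNA. With a tag-only sample included, the pool was incubated with 200 nmole of a random double-stranded 16-mer DNA library in Tris/NaCl/DTT/glycerol buffer at room temperature for 30 min, then crosslinked with 0.1% formaldehyde after washing, ligated by proximity, amplified and sequenced. For binding signal, each hexamer's read frequency for a factor is divided by its frequency for the tag-only sample.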

ELK1 = biological target: T2, ELK1 (Homo sapiens, UniProt P19419 1-428)
T2 sequence: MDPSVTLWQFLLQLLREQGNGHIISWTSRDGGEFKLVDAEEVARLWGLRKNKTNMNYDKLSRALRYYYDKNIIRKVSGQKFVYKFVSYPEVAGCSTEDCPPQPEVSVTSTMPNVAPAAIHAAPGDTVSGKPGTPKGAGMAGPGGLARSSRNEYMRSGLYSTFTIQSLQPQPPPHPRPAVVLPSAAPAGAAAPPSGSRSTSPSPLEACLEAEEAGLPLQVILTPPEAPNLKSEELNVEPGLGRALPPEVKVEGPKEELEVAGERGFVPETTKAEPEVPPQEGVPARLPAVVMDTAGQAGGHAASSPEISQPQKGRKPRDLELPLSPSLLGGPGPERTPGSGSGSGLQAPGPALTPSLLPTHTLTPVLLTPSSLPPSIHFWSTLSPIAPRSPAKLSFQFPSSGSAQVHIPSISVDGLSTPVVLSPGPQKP
Outline: as §1

GABPA = biological target: T3, GABPA (Homo sapiens, UniProt Q06546 1-454)
T3 sequence: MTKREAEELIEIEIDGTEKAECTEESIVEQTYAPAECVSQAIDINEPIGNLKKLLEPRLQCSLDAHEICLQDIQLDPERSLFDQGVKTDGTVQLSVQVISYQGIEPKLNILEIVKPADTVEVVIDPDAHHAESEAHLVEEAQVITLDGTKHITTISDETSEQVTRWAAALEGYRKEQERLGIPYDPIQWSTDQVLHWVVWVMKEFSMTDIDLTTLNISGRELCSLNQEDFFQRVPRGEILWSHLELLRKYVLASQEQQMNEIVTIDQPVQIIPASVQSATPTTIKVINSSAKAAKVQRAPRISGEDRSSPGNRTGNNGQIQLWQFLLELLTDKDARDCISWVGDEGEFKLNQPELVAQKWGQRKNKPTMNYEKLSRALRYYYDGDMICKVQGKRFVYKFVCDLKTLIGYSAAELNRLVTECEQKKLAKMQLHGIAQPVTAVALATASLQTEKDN
Outline: as §1

ERG = biological target: T4, ERG (Homo sapiens, UniProt P11308 1-479)
T4 sequence: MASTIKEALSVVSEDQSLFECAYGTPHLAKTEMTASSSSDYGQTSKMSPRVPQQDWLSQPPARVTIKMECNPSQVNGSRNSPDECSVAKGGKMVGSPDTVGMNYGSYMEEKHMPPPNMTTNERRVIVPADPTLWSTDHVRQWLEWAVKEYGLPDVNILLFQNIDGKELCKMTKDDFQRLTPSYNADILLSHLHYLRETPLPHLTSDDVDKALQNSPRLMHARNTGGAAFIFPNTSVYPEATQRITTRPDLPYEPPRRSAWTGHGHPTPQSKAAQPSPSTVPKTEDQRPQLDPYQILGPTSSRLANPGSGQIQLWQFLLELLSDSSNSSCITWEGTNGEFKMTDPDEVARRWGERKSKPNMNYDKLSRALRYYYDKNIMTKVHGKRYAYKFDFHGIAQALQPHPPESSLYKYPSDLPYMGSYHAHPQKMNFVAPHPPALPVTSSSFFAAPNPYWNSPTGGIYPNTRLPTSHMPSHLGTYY
Outline: as §1

ELF1 = ELF1 (Homo sapiens, UniProt P32519 1-619)
ELF1, sequence (P32519 whole entry): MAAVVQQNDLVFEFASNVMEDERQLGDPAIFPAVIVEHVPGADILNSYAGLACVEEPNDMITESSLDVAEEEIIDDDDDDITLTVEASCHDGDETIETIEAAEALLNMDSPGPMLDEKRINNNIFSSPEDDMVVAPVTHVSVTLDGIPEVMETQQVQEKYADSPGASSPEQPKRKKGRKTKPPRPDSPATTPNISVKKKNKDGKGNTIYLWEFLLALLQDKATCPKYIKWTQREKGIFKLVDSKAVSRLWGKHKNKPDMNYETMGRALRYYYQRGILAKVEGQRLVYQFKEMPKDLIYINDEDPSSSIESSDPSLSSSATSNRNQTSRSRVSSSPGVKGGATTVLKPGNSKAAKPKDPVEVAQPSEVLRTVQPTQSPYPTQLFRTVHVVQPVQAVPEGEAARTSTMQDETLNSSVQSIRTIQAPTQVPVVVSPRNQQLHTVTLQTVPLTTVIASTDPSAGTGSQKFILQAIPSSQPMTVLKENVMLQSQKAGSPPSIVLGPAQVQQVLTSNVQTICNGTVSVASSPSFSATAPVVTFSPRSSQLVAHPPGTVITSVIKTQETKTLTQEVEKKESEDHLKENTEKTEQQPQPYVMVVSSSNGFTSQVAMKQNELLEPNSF
Outline: as §1

EHF = biological target: T5, EHF (Homo sapiens, UniProt Q9NZC4 1-300)
T5 sequence: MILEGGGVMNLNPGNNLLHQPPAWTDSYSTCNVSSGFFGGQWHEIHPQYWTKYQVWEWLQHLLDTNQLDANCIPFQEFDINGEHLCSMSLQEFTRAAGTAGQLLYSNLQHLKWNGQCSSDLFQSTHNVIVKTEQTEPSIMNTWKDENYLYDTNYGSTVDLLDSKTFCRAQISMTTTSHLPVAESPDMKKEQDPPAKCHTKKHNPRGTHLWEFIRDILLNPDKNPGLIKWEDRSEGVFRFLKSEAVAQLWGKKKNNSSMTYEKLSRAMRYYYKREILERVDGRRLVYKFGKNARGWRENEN
Outline: as §1

SPI1 = SPI1 (Homo sapiens, UniProt P17947 1-270)
Outline: as §1

SPIB = SPIB (Homo sapiens, UniProt Q01892 1-262)
SPIB, sequence (Q01892 whole entry): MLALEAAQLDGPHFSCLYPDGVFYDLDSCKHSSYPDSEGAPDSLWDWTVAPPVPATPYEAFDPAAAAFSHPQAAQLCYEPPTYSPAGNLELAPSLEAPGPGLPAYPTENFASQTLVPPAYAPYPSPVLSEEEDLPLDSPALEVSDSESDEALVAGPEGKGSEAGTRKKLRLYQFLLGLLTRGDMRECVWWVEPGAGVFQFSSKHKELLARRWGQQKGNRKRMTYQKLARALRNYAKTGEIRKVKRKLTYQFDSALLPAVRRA
Outline: as §1

ELK3 = biological target: T6, ELK3 (Homo sapiens, UniProt P41970 1-407)
T6 sequence: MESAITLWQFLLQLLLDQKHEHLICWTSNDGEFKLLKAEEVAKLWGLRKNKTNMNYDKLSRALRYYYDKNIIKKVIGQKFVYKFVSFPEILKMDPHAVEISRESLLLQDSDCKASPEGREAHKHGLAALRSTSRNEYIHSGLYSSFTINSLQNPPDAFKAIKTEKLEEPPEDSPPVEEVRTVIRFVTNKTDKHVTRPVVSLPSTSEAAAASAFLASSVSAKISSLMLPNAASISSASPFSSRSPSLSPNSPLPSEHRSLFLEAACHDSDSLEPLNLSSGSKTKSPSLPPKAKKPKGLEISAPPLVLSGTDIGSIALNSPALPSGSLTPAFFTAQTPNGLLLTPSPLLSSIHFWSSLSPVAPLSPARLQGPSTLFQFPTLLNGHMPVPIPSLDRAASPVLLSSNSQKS
Outline: as §1

CTTACT
binding signal (FLI1): 1.38 fold enrichment (6-mer frequency, TF over GST control)
binding signal (ELK1): 1.31 fold enrichment (6-mer frequency, TF over GST control)
binding signal (GABPA): 1.3 fold enrichment (6-mer frequency, TF over GST control)
binding signal (ERG): 1.27 fold enrichment (6-mer frequency, TF over GST control)
binding signal (ELF1): 1.29 fold enrichment (6-mer frequency, TF over GST control)
binding signal (EHF): 1.34 fold enrichment (6-mer frequency, TF over GST control)
binding signal (SPI1): 1.3 fold enrichment (6-mer frequency, TF over GST control)
binding signal (SPIB): 1.27 fold enrichment (6-mer frequency, TF over GST control)
binding signal (ELK3): 1.34 fold enrichment (6-mer frequency, TF over GST control)

TATCTA
binding signal (FLI1): 1.18 fold enrichment (6-mer frequency, TF over GST control)
binding signal (ELK1): 1.23 fold enrichment (6-mer frequency, TF over GST control)
binding signal (GABPA): 1.35 fold enrichment (6-mer frequency, TF over GST control)
binding signal (ERG): 1.18 fold enrichment (6-mer frequency, TF over GST control)
binding signal (ELF1): 1.18 fold enrichment (6-mer frequency, TF over GST control)
binding signal (EHF): 1.2 fold enrichment (6-mer frequency, TF over GST control)
binding signal (SPI1): 1.27 fold enrichment (6-mer frequency, TF over GST control)
binding signal (SPIB): 1.28 fold enrichment (6-mer frequency, TF over GST control)
binding signal (ELK3): 1.28 fold enrichment (6-mer frequency, TF over GST control)

TTTTAG
binding signal (FLI1): 1.2 fold enrichment (6-mer frequency, TF over GST control)
binding signal (ELK1): 1.07 fold enrichment (6-mer frequency, TF over GST control)
binding signal (GABPA): 1.19 fold enrichment (6-mer frequency, TF over GST control)
binding signal (ERG): 1.19 fold enrichment (6-mer frequency, TF over GST control)
binding signal (ELF1): 1.21 fold enrichment (6-mer frequency, TF over GST control)
binding signal (EHF): 1.12 fold enrichment (6-mer frequency, TF over GST control)
binding signal (SPI1): 1.15 fold enrichment (6-mer frequency, TF over GST control)
binding signal (SPIB): 1.3 fold enrichment (6-mer frequency, TF over GST control)
binding signal (ELK3): 1.16 fold enrichment (6-mer frequency, TF over GST control)

TAGTGT
binding signal (FLI1): 1.17 fold enrichment (6-mer frequency, TF over GST control)
binding signal (ELK1): 1.16 fold enrichment (6-mer frequency, TF over GST control)
binding signal (GABPA): 1.14 fold enrichment (6-mer frequency, TF over GST control)
binding signal (ERG): 1.02 fold enrichment (6-mer frequency, TF over GST control)
binding signal (ELF1): 1.14 fold enrichment (6-mer frequency, TF over GST control)
binding signal (EHF): 1.11 fold enrichment (6-mer frequency, TF over GST control)
binding signal (SPI1): 1.12 fold enrichment (6-mer frequency, TF over GST control)
binding signal (SPIB): 1.14 fold enrichment (6-mer frequency, TF over GST control)
binding signal (ELK3): 1.08 fold enrichment (6-mer frequency, TF over GST control)

ATTACG
binding signal (FLI1): 1.22 fold enrichment (6-mer frequency, TF over GST control)
binding signal (ELK1): 1.13 fold enrichment (6-mer frequency, TF over GST control)
binding signal (GABPA): 1.25 fold enrichment (6-mer frequency, TF over GST control)
binding signal (ERG): 1.17 fold enrichment (6-mer frequency, TF over GST control)
binding signal (ELF1): 1.2 fold enrichment (6-mer frequency, TF over GST control)
binding signal (EHF): 1.12 fold enrichment (6-mer frequency, TF over GST control)
binding signal (SPI1): 1.23 fold enrichment (6-mer frequency, TF over GST control)
binding signal (SPIB): 1.18 fold enrichment (6-mer frequency, TF over GST control)
binding signal (ELK3): 1.25 fold enrichment (6-mer frequency, TF over GST control)

ATATGT
binding signal (FLI1): 1.09 fold enrichment (6-mer frequency, TF over GST control)
binding signal (ELK1): 1.08 fold enrichment (6-mer frequency, TF over GST control)
binding signal (GABPA): 1.16 fold enrichment (6-mer frequency, TF over GST control)
binding signal (ERG): 1.1 fold enrichment (6-mer frequency, TF over GST control)
binding signal (ELF1): 1.2 fold enrichment (6-mer frequency, TF over GST control)
binding signal (EHF): 1.13 fold enrichment (6-mer frequency, TF over GST control)
binding signal (SPI1): 1.09 fold enrichment (6-mer frequency, TF over GST control)
binding signal (SPIB): 1.18 fold enrichment (6-mer frequency, TF over GST control)
binding signal (ELK3): 1.14 fold enrichment (6-mer frequency, TF over GST control)

GTGCTA
binding signal (FLI1): 1.11 fold enrichment (6-mer frequency, TF over GST control)
binding signal (ELK1): 1.09 fold enrichment (6-mer frequency, TF over GST control)
binding signal (GABPA): 1.04 fold enrichment (6-mer frequency, TF over GST control)
binding signal (ERG): 1.09 fold enrichment (6-mer frequency, TF over GST control)
binding signal (ELF1): 1.12 fold enrichment (6-mer frequency, TF over GST control)
binding signal (EHF): 1.03 fold enrichment (6-mer frequency, TF over GST control)
binding signal (SPI1): 1.25 fold enrichment (6-mer frequency, TF over GST control)
binding signal (SPIB): 1.1 fold enrichment (6-mer frequency, TF over GST control)
binding signal (ELK3): 1.14 fold enrichment (6-mer frequency, TF over GST control)
